According to PubChem BioAssay (NCI):
Compounds without any hit were thinned out: in the full panel of roughly 83,000, 20% have a hit.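 Treatment: one concentration, 48 hours, 96-well format. Scoring: percent growth, with anything below 10 considered active.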 Values without a mark were called inactive. The source made the active and inactive calls.

What was measured:
Experiment in all cases: NCI-60 one-dose screen, 48 h (100 = growth as untreated, 0 = no growth, -100 = all killed)
[1] = system: NCI-H226 lung; details: 10 µM
[2] = system: NCI-H322M lung; details: 10 µM
[3] = system: HOP-62 NSCLC; details: 10 µM
[4] = system: A549/ATCC NSCLC; details: 10 µM
[5] = system: 786-0 renal; details: 10 µM
[6] = system: COLO 205 colon; details: 10 µM
[7] = system: DU-145 prostate; details: 10 µM
[8] = system: SF-268 CNS; details: 10 µM
[9] = system: SF-295 CNS; details: 10 µM
[10] = system: SF-539 CNS; details: 10 µM
[11] = system: HCT-15 colon; details: 10 µM
[12] = system: SNB-75 CNS; details: 10 µM
[13] = system: SNB-19 CNS; details: 10 µM
[14] = system: U251 CNS; details: 10 µM
[15] = system: PC-3 prostate; details: 10 µM
[16] = system: EKVX NSCLC; details: 10 µM
[17] = system: UO-31 renal; details: 10 µM
[18] = system: ACHN renal; details: 10 µM
[19] = system: HL-60(TB) leukemia; details: 10 µM unless noted
[20] = system: CCRF-CEM leukemia; details: 10 µM

Compound | growth [1] | growth [2] | growth [3] | growth [4] | growth [5] | growth [6] | growth [7] | growth [8] | growth [9] | growth [10] | growth [11] | growth [12] | growth [13] | growth [14] | growth [15] | growth [16] | growth [17] | growth [18] | growth [19] | growth [20]
CC1=C(CCC=NNC(N)=O)C2=C(C)C3(CC3)[C@@](C)(O)C(=O)C2=C1 | -41.6% (active) | -16.2% (active) | -55.2% (active) | 4.54% (active) | -37.6% (active) | -86.4% (active) | -9.85% (active) | -17.8% (active) | -6.5% (active) | -58.5% (active) | -16.6% (active) | -63.9% (active) | 3.45% (active) | 4.6% (active) | 1.22% (active) | -12.8% (active) | -29.1% (active) | -10.3% (active) | 5.99% (active) | 26.6%
CC1=C2C(=C[C@@](C)(COC(=O)c3ccc(S(=O)(=O)F)cc3)[C@@H]2OC(=O)c2ccc(S(=O)(=O)F)cc2)C(=O)[C@](C)(O)C12CC2 | -6.08% (active) | 9.18% (active) | -20.3% (active) | 2.93% (active) | -44.2% (active) | -78.1% (active) | 5.79% (active) | 2.06% (active) | 1.3% (active) | -4.86% (active) | 0.515% (active) | -8.24% (active) | 21.5% | -21.5% (active) | 16.2% | 23.6% | -13.7% (active) | -15.8% (active) | 8.8% (active) | 36.3%
COc1cc2c(O[C@@H]3OC[C@H](O)[C@H](O)[C@H]3O)c3c(c(-c4ccc5c(c4)OCO5)c2cc1OC)C(=O)OC3 | 80.7% | 82% | 59.1% | 91% | 78.9% | 11.6% | 53.2% | 66.7% | 40.5% | 53.6% | 70.3% | 18% | 97% | 54.8% | 67.1% | 70% | 82.2% | 67.6% | 32.6% | 46.6%
